This is an account of results in PubChem BioAssay AID624137 (Broad Institute, 2012).

Each structure is given as a SMILES string. The campaign covered roughly 31,000 compounds. About 360 (1.2%) were called active. No rule for the calls is given here. What follows is part of a selection rich in actives, with near analogues and random picks from the rest.

For the test, the target named is DNA-binding protein inhibitor ID-4 (Homo sapiens) (UniProt P47928). The test can be described thus: PubChem AID 624137.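 Also: a binder raises fluorescence above local background on the spot.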 As to conditions: small molecule microarray, Flag-ID4 binding, fluorescence F/B.
Sequence of DNA-binding protein inhibitor ID-4 (Homo sapiens) (P47928 whole entry, looked up): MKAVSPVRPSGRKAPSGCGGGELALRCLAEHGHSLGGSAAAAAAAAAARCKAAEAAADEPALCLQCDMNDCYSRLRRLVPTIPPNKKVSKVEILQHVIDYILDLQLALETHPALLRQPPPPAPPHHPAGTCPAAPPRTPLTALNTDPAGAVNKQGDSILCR
Consider `c1cncc(CNCCc2c[nH]c3ccccc23)c1`, for which the outcome was active.

As to `COc1ccc2[nH]cc(CCNCc3ccc(Br)cc3)c2c1`, the outcome was inactive.

As for `Cc1ccc(OC(=O)N(C)C[C@@H]2OCc3cnnn3CCCC(=O)N([C@H](C)CO)C[C@@H]2C)cc1`, the outcome was inactive.

For the compound `Cc1cc(OCc2cc(C(=O)O)oc2C)c2c3c(c(=O)oc2c1)CCCC3`, the call was inactive.

For `COC(/C=C/CC/C=C/C(=O)O)C(O)C(C)C(O)/C(C)=C/C(C)C(=O)CCCC1CC(=O)NC(=O)C1` (stereo not given), the outcome was inactive.
